This is part of a sample that, as a whole, favours compounds with a hit. Of some 83,000 tested, about 20% had one in any assay.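 Compound tested at a single concentration for 48 hours in 96-well plates; a percent growth value below 10 was scored as active.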 Values without a mark were called inactive. Calls of active or inactive are those of the source.
What was measured:
Assay in all cases: NCI-60 one-dose screen, 48 h (100 = growth as untreated, 0 = no growth, -100 = all killed)
Details in all cases: 10 µM unless noted
HCT-15 colon = tested on: HCT-15 colon
HT29 colon = tested on: HT29 colon
SNB-75 CNS = tested on: SNB-75 CNS
SNB-19 CNS = tested on: SNB-19 CNS
U251 CNS = tested on: U251 CNS
PC-3 prostate = tested on: PC-3 prostate
SK-MEL-5 melanoma = tested on: SK-MEL-5 melanoma
UACC-62 melanoma = tested on: UACC-62 melanoma
LOX IMVI melanoma = tested on: LOX IMVI melanoma
SK-MEL-28 melanoma = tested on: SK-MEL-28 melanoma

SMILES | growth (HCT-15 colon) | growth (HT29 colon) | growth (SNB-75 CNS) | growth (SNB-19 CNS) | growth (U251 CNS) | growth (PC-3 prostate) | growth (SK-MEL-5 melanoma) | growth (UACC-62 melanoma) | growth (LOX IMVI melanoma) | growth (SK-MEL-28 melanoma)
COc1cc(OC)cc(C2=C3CC[C@@H]4[C@H](CC[C@]5(C)C(=O)CC[C@@H]45)C3=CC3C(O)c4cccnc4N4C(=O)COC234)c1 (stereo not given in full) | 100% | 104% | 72.9% | 92% | 93.8% | 94.7% | 98.1% | 94.1% | 95.9% | 115%
Nc1ncnc2c1N=C(c1ccc3c(c1)OCO3)CC(c1ccc([N+](=O)[O-])cc1)N2 (stereo not given) | 77% | 86.6% | 59.5% | 86.6% | 86.8% | 47% | 70.3% | 64.8% | 75.5% | 110%
Cn1c(O)c(C=NCCN=Cc2c(O)n(C)c(=O)n(C)c2=O)c(=O)n(C)c1=O | 107% | 97.1% | 88.3% | 97.6% | 102% | 90.4% | 98.7% | 84.1% | 93.2% | 109%
COC(=O)/C(CCC=C(C)C)=C1\[C@@H](OC(C)=O)C[C@@]2(C)[C@H]1C[C@@H](O)[C@H]1[C@@]3(C)CC[C@H](NCCN)[C@@H](C)[C@@H]3CC[C@@]12C | 55% | 33.5% | 73% | 95.1% | 69.1% | 59.6% | 88.3% | 89.5% | 84.5% | 89.2%
c1cnc2[nH]cc(-c3csc(-c4cn(CCCN5CCOCC5)c5ccccc45)n3)c2c1 | 14% | 7.69% (active) | 20.1% | 56.8% | 32.9% | 19.6% | 38% | 65.5% | 30.6% | 65.3%
O=C1c2ccc3c4ccc5c6c(ccc(c7ccc(c2c37)C(=O)N1CCC[P+](c1ccccc1)(c1ccccc1)c1ccccc1)c64)C(=O)N(CCC[P+](c1ccccc1)(c1ccccc1)c1ccccc1)C5=O | 67.9% | 26.4% | 131% | 42.4% | 22.3% | 56.1% | 18.5% | 54.5% | 17% | 15.2%
OCCCC1CCN(C(Cc2ccccc2)c2ccccc2)CC1 (stereo not given) | 100% | 76.5% | 84.2% | 101% | 93.2% | 70.8% | 101% | 97.7% | 93.2% | 64.8%
COc1ccc(OC)c(C(=O)/C=C/c2cc3c(c(OC)c2OC)OCO3)c1 | 47.3% | 60.3% | 52% | 71.5% | 50.4% | 61.8% | 68.4% | 55.4% | 47.8% | 89.7%
CCN(CC)C(=S)SC(SC(=S)N(CC)CC)C(=O)c1nnn(-c2ccc([N+](=O)[O-])cc2)c1C | 99% | 87.3% | 107% | 90.8% | 81.5% | 78.1% | 76.7% | 86.5% | 89% | 104%
CCCCNC(=O)Oc1ccc(/C(=C(/CC)Cc2ccccc2)c2ccc(OCCN3CCCCCC3)cc2)cc1 | -29.9% (active) | -21% (active) | 61.2% | 45.2% | 25.7% | 39.8% | 13.1% | 24% | -93.6% (active) | -6.15% (active)
CCN(CC)CCSc1nc(-c2ccccc2)c(C#N)c(=O)[nH]1 | 117% | 142% | 129% | 101% | 105% | 116% | 85.1% | 108% | 99.9% | 110%
C=C1C(=O)O[C@H]2[C@H]1CC/C(COC(=O)CSCCSCC(=O)OC/C1=C/CC[C@@]3(C)O[C@H]3[C@H]3OC(=O)C(=C)[C@@H]3CC1)=C\CC[C@@]1(C)O[C@@H]21 | -18.1% (active) | 0.0255% (active) | 56.6% | 55.9% | 7.29% (active) | 1.19% (active) | 78.4% | 25.6% | -53.3% (active) | 4.71% (active)
O=C1c2cccc(NCCN=Cc3cc(O)ccc3O)c2C(=O)c2c(NCCN=Cc3cc(O)ccc3O)cccc21 | 23.2% | -22.1% (active) | -22% (active) | -22.4% (active) | -43.8% (active) | -38.4% (active) | 4.84% (active) | 5.11% (active) | -44.9% (active) | -30.9% (active)
O=C(CCc1nnc(Cn2cnc3nc[nH]c3c2=O)o1)c1nc2ncccc2[nH]1 | 104% | 92% | 92.5% | 94.6% | 101% | 105% | 104% | 94.3% | 88.1% | 111%
Cn1cc(-c2nonc2-c2c[nH]c3ccc(Br)cc23)c2cc(Br)ccc21 | 28.2% | 20.6% | -11.2% (active) | 42.8% | 42.9% | 43.4% | 70.3% | 53.9% | 24.8% | 59.4%
